In all, about 5,500 compounds went through this assay and about 2,000 (36%) were called active. Inconclusive results (about 18%) are left out. This is one part of the list. A number with no mark means an inactive call. Cut-off read from the data, not from the text of the source: active = normalized growth mostly below about 0.91 (no sharp cut-off); inconclusive = no clear call, values can overlap the other calls; inactive = mostly above about 0.92.
Assay: chemical genetic growth profiling, strain panel (AID 1159580);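 note: tested at 20 µM; growth read once vehicle control cultures reached saturation at 30 °C; 1 = growth at the plate median or of vehicle wells; lower values mean less growth of the strain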
Conditions: growth OD

## COP(=S)(OC)Oc1ccc(SC)c(C)c1
S. cerevisiae deletion strains, locus YJR075W, strain HOC1, active compounds read low
  normalized growth: 1.01
S. cerevisiae deletion strains, locus YKL009W, strain mrt4, active compounds read low
  normalized growth: 0.942
S. cerevisiae deletion strains, locus YKL068W, active compounds read low
  normalized growth: 0.996
S. cerevisiae deletion strains, locus YKL085W, strain MDH1 (second series), active compounds read low
  normalized growth: 0.999
S. cerevisiae deletion strains, locus YKL085W, strain MDH1, active compounds read low
  normalized growth: 0.999
S. cerevisiae deletion strains, locus YKL160W, strain elf1, active compounds read low
  normalized growth: 0.999
S. cerevisiae deletion strains, locus YKL190W, strain CNB1, active compounds read low
  normalized growth: 1
S. cerevisiae deletion strains, locus YKR001C, strain vps1, active compounds read low
  normalized growth: 0.986
S. cerevisiae deletion strains, locus YKR026C, strain gcn3, active compounds read low
  normalized growth: 1.01
S. cerevisiae deletion strains, locus YKR091W, strain srl3, active compounds read low
  normalized growth: 0.995
S. cerevisiae deletion strains, locus YLL001W, strain dnm1, active compounds read low
  normalized growth: 0.986
S. cerevisiae deletion strains, locus YLL026W, active compounds read low
  normalized growth: 0.972
S. cerevisiae deletion strains, locus YLL041C, strain sdh2, active compounds read low
  normalized growth: 1
S. cerevisiae deletion strains, locus YLR027C, strain aat2, active compounds read low
  normalized growth: 0.988
S. cerevisiae deletion strains, locus YLR039C, strain RIC1, active compounds read low
  normalized growth: 1.02
S. cerevisiae deletion strains, locus YLR058C, strain SHM2, active compounds read low
  normalized growth: 1.01
S. cerevisiae deletion strains, locus YLR102C, strain apc9, active compounds read low
  normalized growth: 0.985
S. cerevisiae deletion strains, locus YLR221C, strain rsa3, active compounds read low
  normalized growth: 0.92
S. cerevisiae deletion strains, locus YLR258W, strain gsy2, active compounds read low
  normalized growth: 0.979
S. cerevisiae deletion strains, locus YLR262C, strain YPT6 (second series), active compounds read low
  normalized growth: 0.949
S. cerevisiae deletion strains, locus YLR262C, strain YPT6, active compounds read low
  normalized growth: 1.01
S. cerevisiae deletion strains, locus YLR268W, strain sec22, active compounds read low
  normalized growth: 0.996
S. cerevisiae deletion strains, locus YLR320W, strain mms22, active compounds read low
  normalized growth: 0.857 (active)
S. cerevisiae deletion strains, locus YLR330W, strain CHS5, active compounds read low
  normalized growth: 1.01
S. cerevisiae deletion strains, locus YLR342W, strain FKS1 (second series), active compounds read low
  normalized growth: 0.985
S. cerevisiae deletion strains, locus YLR342W, strain FKS1, active compounds read low
  normalized growth: 0.997
S. cerevisiae deletion strains, locus YLR357W, strain rsc2, active compounds read low
  normalized growth: 1.1
S. cerevisiae deletion strains, locus YLR370C, strain arc18, active compounds read low
  normalized growth: 1.06
S. cerevisiae deletion strains, locus YLR371W, strain rom2, active compounds read low
  normalized growth: 0.989
S. cerevisiae deletion strains, locus YLR384C, strain iki3, active compounds read low
  normalized growth: 1.02
S. cerevisiae deletion strains, locus YLR418C, strain cdc73, active compounds read low
  normalized growth: 0.984
S. cerevisiae deletion strains, locus YML016C, strain PPZ1, active compounds read low
  normalized growth: 1.02
S. cerevisiae deletion strains, locus YML032C, strain rad52, active compounds read low
  normalized growth: 0.979
S. cerevisiae deletion strains, locus YML120C, strain ndi1, active compounds read low
  normalized growth: 0.997
S. cerevisiae deletion strains, locus YML124C, strain tub3, active compounds read low
  normalized growth: 0.985
S. cerevisiae deletion strains, locus YMR058W, strain fet3, active compounds read low
  normalized growth: 0.987
S. cerevisiae deletion strains, locus YMR078C, strain ctf18, active compounds read low
  normalized growth: 0.975
S. cerevisiae deletion strains, locus YMR125W, strain sto1, active compounds read low
  normalized growth: 1.05
S. cerevisiae deletion strains, locus YMR129W, active compounds read low
  normalized growth: 1.01
S. cerevisiae deletion strains, locus YMR205C, strain PFK2, active compounds read low
  normalized growth: 0.947
S. cerevisiae deletion strains, locus YMR223W, strain ubp8, active compounds read low
  normalized growth: 0.982
S. cerevisiae deletion strains, locus YMR231W, strain pep5, active compounds read low
  normalized growth: 1
S. cerevisiae deletion strains, locus YMR263W, strain SAP30, active compounds read low
  normalized growth: 1.01
S. cerevisiae deletion strains, locus YMR307W, strain GAS1, active compounds read low
  normalized growth: 0.908
S. cerevisiae deletion strains, locus YNL067W, strain RPL9B, active compounds read low
  normalized growth: 1.01
S. cerevisiae deletion strains, locus YNL071W, strain lat1, active compounds read low
  normalized growth: 0.879 (active)
S. cerevisiae deletion strains, locus YNL128W, strain TEP1, active compounds read low
  normalized growth: 1.02
S. cerevisiae deletion strains, locus YNL153C, strain GIM3, active compounds read low
  normalized growth: 1.02
S. cerevisiae deletion strains, locus YNL209W, strain ssb2, active compounds read low
  normalized growth: 1.01
S. cerevisiae deletion strains, locus YNL233W, strain BNI4, active compounds read low
  normalized growth: 0.998
S. cerevisiae deletion strains, locus YNL248C, strain rpa49, active compounds read low
  normalized growth: 0.967
S. cerevisiae deletion strains, locus YNL250W, strain rad50, active compounds read low
  normalized growth: 0.987
S. cerevisiae deletion strains, locus YNL271C, strain bni1, active compounds read low
  normalized growth: 0.989
S. cerevisiae deletion strains, locus YNL298W, strain CLA4, active compounds read low
  normalized growth: 0.981
S. cerevisiae deletion strains, locus YNL307C, strain MCK1, active compounds read low
  normalized growth: 0.979
S. cerevisiae deletion strains, locus YNL322C, strain KRE1 (second series), active compounds read low
  normalized growth: 1.01
S. cerevisiae deletion strains, locus YNL322C, strain KRE1, active compounds read low
  normalized growth: 1.02
S. cerevisiae deletion strains, locus YNR049C, strain mso1, active compounds read low
  normalized growth: 1
S. cerevisiae deletion strains, locus YNR052C, strain pop2, active compounds read low
  normalized growth: 0.984
S. cerevisiae deletion strains, locus YOL006C, strain TOP1, active compounds read low
  normalized growth: 1.01
S. cerevisiae deletion strains, locus YOL012C, strain htz1
  normalized growth: 1.06
S. cerevisiae deletion strains, locus YOL147C, strain pex11, active compounds read low
  normalized growth: 0.985
S. cerevisiae deletion strains, locus YOR001W, strain rrp6, active compounds read low
  normalized growth: 0.99
S. cerevisiae deletion strains, locus YOR061W, strain CKA2, active compounds read low
  normalized growth: 1.01
S. cerevisiae deletion strains, locus YOR069W, strain VPS5, active compounds read low
  normalized growth: 1.01
S. cerevisiae deletion strains, locus YOR070C, strain gyp1, active compounds read low
  normalized growth: 0.978
S. cerevisiae deletion strains, locus YOR080W, strain dia2, active compounds read low
  normalized growth: 1.03
S. cerevisiae deletion strains, locus YOR083W, strain WHI5, active compounds read low
  normalized growth: 0.951
S. cerevisiae deletion strains, locus YOR106W, strain vam3, active compounds read low
  normalized growth: 0.968
S. cerevisiae deletion strains, locus YOR136W, strain idh2, active compounds read low
  normalized growth: 0.985
S. cerevisiae deletion strains, locus YOR144C, strain elg1, active compounds read low
  normalized growth: 0.992
S. cerevisiae deletion strains, locus YOR184W, strain ser1, active compounds read low
  normalized growth: 0.958
S. cerevisiae deletion strains, locus YOR265W, strain rbl2, active compounds read low
  normalized growth: 1.01
S. cerevisiae deletion strains, locus YOR270C, strain vph1, active compounds read low
  normalized growth: 0.791
S. cerevisiae deletion strains, locus YOR290C, strain snf2, active compounds read low
  normalized growth: 0.994
S. cerevisiae deletion strains, locus YOR316C, strain cot1, active compounds read low
  normalized growth: 0.992
S. cerevisiae deletion strains, locus YPL051W, strain arl3, active compounds read low
  normalized growth: 0.96
S. cerevisiae deletion strains, locus YPL055C, strain LGE1, active compounds read low
  normalized growth: 1.01
S. cerevisiae deletion strains, locus YPL078C, strain atp4, active compounds read low
  normalized growth: 0.988
S. cerevisiae deletion strains, locus YPL106C, strain sse1, active compounds read low
  normalized growth: 1.08
S. cerevisiae deletion strains, locus YPL240C, strain hsp82, active compounds read low
  normalized growth: 1.03
S. cerevisiae deletion strains, locus YPL241C, strain CIN2, active compounds read low
  normalized growth: 1.01
S. cerevisiae deletion strains, locus YPR119W, strain clb2, active compounds read low
  normalized growth: 0.981
S. cerevisiae deletion strains, locus YPR141C, strain kar3, active compounds read low
  normalized growth: 0.988
S. cerevisiae deletion strains, locus YPR163C, strain tif3, active compounds read low
  normalized growth: 0.98
S. cerevisiae deletion strains, locus YPR167C, strain met16, active compounds read low
  normalized growth: 0.983
S. cerevisiae deletion strains, strain wtn01, active compounds read low
  normalized growth: 0.989
S. cerevisiae strains, strain wild type, active compounds read low
  normalized growth: 1.01

Source: PubChem BioAssay AID1159580 (chemical genetic matrix, 2015)
